Structures are written as SMILES. Several values for one entry are separate records, joined by “and”; a condition that tells them apart may be missing. Identical values can stand only once. Records with an inconclusive call do not appear. Activity calls are given as the source filed them. Unless noted, the call rests on the fitted dose curve; in most records, active means well fitted curve in the direction sought with a large enough effect; inconclusive means small, poorly fitted or top-dose-only effect, or another doubt; inactive means no such curve, though single readings can be large; an effect the other way counts as inactive or inconclusive.

We go through 29 compounds from PubChem BioAssay (NCATS).

For assay [1], the target named is Cytochrome P450 2C9 (Homo sapiens) (UniProt P11712). Put plainly: Cytochrome P450 family 2 subfamily C member 9 (CYP2C9) small molecule antagonists: luciferase biochemical (cell-free) qHTS assay (AID 1645842; active means well fitted curve in the direction sought with a large enough effect in the repeat runs; an effect the other way counts as inactive or inconclusive; further: nearly all actives have a fitted effect of over 55% in size; further: potency means the concentration at half of the fitted maximal effect). Summed up: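 Luminescence, after 20 min with luciferin detection reagent, reflected CYP2C9 turnover during a 1 h NADPH-driven reaction at 37C. Enzyme-substrate mix contained 0.4% bovine serum albumin and was preincubated with compound 10 min at room temperature.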
Background: Quantitative high-throughput screening tests each substance at several concentrations.

The nature of assay [2]: Primary qHTS for inhibitors of nuclear receptor binding SET domain protein 2 (NSD2) in an isogenic RCH-ACV NSD2 p.E1099K mutant (9B) (AID 1645876). Further: nearly all actives have a fitted effect of over 70% in size. Further: potency means the concentration at half of the fitted maximal effect. On activity change, negative = viability loss: on the % scale 0 is the no-effect control and ±100 the full control effect.
A short description of assay [3]: Primary qHTS for inhibitors of nuclear receptor binding SET domain protein 2 (NSD2) in an RCH-ACV wild type WT cells (2C) (AID 1645877). Further: potency means the concentration at half of the fitted maximal effect; nearly all actives have a fitted effect of over 70% in size.
Assay [4] addresses N-terminal Xaa-Pro-Lys N-methyltransferase 1 (Homo sapiens) (UniProt Q9BV86). Put plainly: Confirmatory qHTS for Inhibitors of N-terminal methyltransferase 1 (NTMT1): MTaseGlo Assay (AID 1645874). Further: nearly all actives have a fitted effect of over 65% in size. Further: potency means the concentration at half of the fitted maximal effect. In a few lines: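 Luminescent MTase-Glo read-out of SAH. 125 nM NTMT1, 100 uM SAM, 1 uM SPKRIA substrate, 30 min RT reaction after 15 min compound preincubation. Normalized to no-enzyme and DMSO controls; Hill fit.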

The target of assay [5] is Catechol O-methyltransferase (Homo sapiens) (UniProt P21964). The experiment in a line: Confirmatory Screen for Target Class Profiling of Small Molecule Inhibitors of Methyltransferases (AID 1745852). The following applies: MTase-Glo luminescence, SAH detection, recombinant enzyme; measured here: COMT max response; stronger effect = lower value.
Another assay concerns the target Papain (Carica papaya) (UniProt P00784). The experiment in a line: Primary qHTS assay for inhibitors of the protease papain (AID 1645873).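 Further: papain turnover of Z-FR-AMC read as the AMC fluorescence gain over 10 min; series mostly up to about 50 µM; on the % scale 0 is the no-effect control and ±100 the full control effect.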

Chain of Catechol O-methyltransferase (Homo sapiens) (P21964 whole entry, looked up): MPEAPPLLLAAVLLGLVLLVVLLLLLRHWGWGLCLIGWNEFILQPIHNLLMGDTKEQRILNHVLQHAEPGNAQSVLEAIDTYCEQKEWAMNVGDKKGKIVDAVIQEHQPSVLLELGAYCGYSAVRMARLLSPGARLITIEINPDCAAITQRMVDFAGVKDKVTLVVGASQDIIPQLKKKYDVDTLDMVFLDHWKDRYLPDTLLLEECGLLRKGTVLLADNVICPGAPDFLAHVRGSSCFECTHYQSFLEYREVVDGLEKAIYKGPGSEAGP
Chain of N-terminal Xaa-Pro-Lys N-methyltransferase 1 (Homo sapiens) (Q9BV86 whole entry, looked up): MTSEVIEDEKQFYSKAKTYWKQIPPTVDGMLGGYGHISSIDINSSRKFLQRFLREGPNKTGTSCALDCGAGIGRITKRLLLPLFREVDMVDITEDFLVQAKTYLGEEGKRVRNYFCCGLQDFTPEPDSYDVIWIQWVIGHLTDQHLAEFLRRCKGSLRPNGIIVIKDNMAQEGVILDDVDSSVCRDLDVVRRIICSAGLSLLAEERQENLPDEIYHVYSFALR
Chain of Cytochrome P450 2C9 (Homo sapiens) (P11712 whole entry, looked up): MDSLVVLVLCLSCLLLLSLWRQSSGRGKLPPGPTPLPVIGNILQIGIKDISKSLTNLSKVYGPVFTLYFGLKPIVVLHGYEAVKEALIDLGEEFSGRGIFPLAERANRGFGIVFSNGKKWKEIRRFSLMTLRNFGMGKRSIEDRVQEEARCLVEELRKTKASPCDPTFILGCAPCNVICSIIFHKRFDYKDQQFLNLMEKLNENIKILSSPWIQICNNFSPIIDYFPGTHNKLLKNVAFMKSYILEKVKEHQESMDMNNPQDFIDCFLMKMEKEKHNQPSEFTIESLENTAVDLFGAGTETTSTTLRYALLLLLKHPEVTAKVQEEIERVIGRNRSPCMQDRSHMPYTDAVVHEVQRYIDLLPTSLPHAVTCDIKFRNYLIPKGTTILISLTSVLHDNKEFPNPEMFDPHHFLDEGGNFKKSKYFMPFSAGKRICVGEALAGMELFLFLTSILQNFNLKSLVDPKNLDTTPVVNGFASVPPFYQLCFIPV
Chain of Papain (Carica papaya) (P00784 whole entry, looked up): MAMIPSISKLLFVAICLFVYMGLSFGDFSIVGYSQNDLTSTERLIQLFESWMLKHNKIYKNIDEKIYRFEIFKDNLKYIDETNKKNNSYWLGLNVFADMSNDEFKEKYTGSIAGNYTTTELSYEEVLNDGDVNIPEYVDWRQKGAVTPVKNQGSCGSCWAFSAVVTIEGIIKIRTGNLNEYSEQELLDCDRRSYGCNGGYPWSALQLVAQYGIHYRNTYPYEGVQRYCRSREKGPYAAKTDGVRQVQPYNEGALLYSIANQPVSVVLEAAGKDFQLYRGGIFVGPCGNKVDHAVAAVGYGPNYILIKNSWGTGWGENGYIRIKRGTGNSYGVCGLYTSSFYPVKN

As to `COCCN1CCN(Cc2ccc(-c3n[nH]c4c3C(=O)c3c(NC(=O)NN5CCOCC5)cccc3-4)cc2)CC1`, the Potency was 2.13 µM (active) in assay [1]; 45.9 nM (active) and 59 nM (active) in assay [2]; 36.5 nM (active) and 52.5 nM (active) in assay [3]. As for `O=C(c1cc2c(cc1F)OC(c1ccc(F)cc1)(c1ccc(Cl)cc1Cl)O2)N1CCOCC1` (centres undefined), the Potency in assay [1] is 10.7 µM (active); in assay [3], 20.5 µM (active). Consider `CC1=C2C(O)C(=O)OC(c3ccoc3)C2(C)CCC1O` (centres undefined), for which, in assay [2], the Potency result was “inactive”. `CC(=O)OCC1(O)CCC2C(COC3OC(CO)C(O)C(O)C3OC(=O)/C=C/c3ccc(O)cc3)=COC(OC(=O)CC(C)C)C21` (centres undefined): the Potency result in assay [2] was “inactive”. For the compound `C=C(C(=O)O)C1CC2=C(C)CCCC2(C)C[C@@H]1O` (some centres undefined), in assay [2], the Potency result is “inactive”.

Regarding `C/C=C/c1ccc2oc(-c3ccc(O)c(OC)c3)c(C)c2c1`, the Potency entry in assay [4] was “inactive”. Further, the Potency in assay [2] is 14.5 µM (active); in assay [3], 16.3 µM (active).

With `C[C@H]1C(=O)N2c3ccccc3[C@@]3(O)C[C@@H]4C(=O)N[C@](C)(c5nc6ccccc6c(=O)n54)N1[C@@H]23`, the Potency entry in assay [2] is “inactive”. On to `O=C(C(c1ccccc1)c1ccccc1)N1CCN(CC(O)COc2cccc3ncccc23)CC1` (centres undefined), for which the Potency in assay [1] was 12 µM (active); in assay [3], 14.5 µM (active) and 20.9 µM (active). As to `O=C1CCC(=O)N(O)CCCCCNC(=O)CCC(=O)N(O)CCOCCNC(=O)CCC(=O)N(O)CCCCCN1`, the Potency entry in assay [2] is “inactive”. `Nc1ncnc2c1nc(N)n2[C@@H]1O[C@H](CO)[C@@H](O)[C@H]1O`: in assay [4], the Potency result was “inactive”. For the same compound, the results for the Potency in assay [2] and in assay [3] were 1.45 µM (active) and 0.649 µM (active), respectively. For `OC/C=C/C=C/[C@H]1Cc2cc(O)cc(O)c2O1`, the Potency result in assay [2] was “inactive”. `CNC(=O)c1ccccc1Nc1cc(Nc2ccc(N3CCOCC3)cc2OC)ncc1C(F)(F)F`: in assay [4], the Potency entry was “inactive”. For the same compound, the Potency in assay [2] and in assay [3] was 2.9 µM (active) in each case. Take `COc1cc(OC)cc(C(=O)Nc2ccc(Cl)c(-c3nc4ccc(N(C)C)cc4[nH]3)c2)c1`: the Potency in assay [1] was 1.69 µM (active). Besides, the activity in assay [5] was -4.1%. As for `CCOc1ccc(S(=O)(=O)n2c(C)nc3ccccc32)cc1`, the Potency in assay [2] is 8.93 µM (active). Take `COc1c2cc(c(O)c1OC)-c1cc(ccc1O)CCC(O)CCCC2` (centres undefined): the Potency entry in assay [2] was “inactive”.

Consider `CC[C@H]1OC(=O)[C@](C)(F)C(=O)[C@H](C)[C@@H](O[C@@H]2O[C@H](C)C[C@H](N(C)C)[C@H]2O)[C@](C)(OC)C[C@@H](C)C(=O)[C@@H](C)[C@H]2N(CCCCn3cc(-c4cccc(N)c4)nn3)C(=O)O[C@]12C`, for which the Potency in assay [2] is 20.5 µM (active). Consider `C=C1C(=O)OC2CC(C)=C(C(C)CCCO)C(O)C12` (centres undefined), for which the Potency result in assay [2] is “inactive”. Consider `O=C(NOCC(O)CO)c1ccc(F)c(F)c1Nc1ccc(I)cc1F` (centres undefined), for which the Potency result in assay [2] is “inactive”. Same read-out and setting: under `C/C=C1\[C@H](O[C@@H]2O[C@H](CO)[C@@H](O)[C@H](O)[C@H]2O)OC=C2C(=O)OCCc3ccc(O)c(c3)Oc3ccc(cc3)CCOC(=O)C[C@H]21` stands “inactive”; under `CCC(C)/C=C(C)/C=C/c1cc2c(cn1)C(=O)C(C)(OC(C)=O)C(O)=C2Cl` (centres undefined), “inactive”. Consider `CC(Oc1cc(-n2cnc3ccc(CN4CCN(C)CC4)cc32)sc1C(N)=O)c1ccccc1C(F)(F)F` (centres undefined), for which the figures for the Potency in assay [4], in assay [2] and in assay [3] were 21.4 µM (active), 0.578 µM (active) and 0.649 µM (active), respectively. The activity in assay [5] is -36.6%.

Regarding `NC(=O)c1cccc(-c2cc(OC(=O)NC3CCCCC3)ccc2O)c1`, the Potency entry in assay [4] was “inactive”. Take `COc1cc2c(cc1O)CC[C@H]1[C@@H]2CC[C@]2(C)[C@H](O)CC[C@@H]12`: the Potency is 39.8 µM (active) in assay [4], 1.45 µM (active) in assay [2] and 0.916 µM (active) in assay [3]. Moreover, in assay [5], the activity was -76.8%. Consider `CC[C@]1(O)CC2CN(CCc3c([nH]c4ccccc34)[C@@](C(=O)OC)(c3cc4c(cc3OC)N(C)[C@H]3[C@@](O)(C(=O)OC)[C@H](OC(C)=O)[C@]5(CC)C=CCN6CC[C@]43[C@@H]65)C2)C1` (some centres undefined), for which the outcome with Papain (Carica papaya) was “inactive”. In addition, the Potency in assay [2] was 57.8 nM (active) and 417 nM (active); in assay [3], 45.9 nM (active) and 372 nM (active).

Consider `O=C1CSc2ccccc2N1Cc1cccc(C(F)(F)F)c1`, for which the Potency result in assay [1] is “inactive”. The activity in assay [5] was -10.1%.

`Cc1cn(C2C=CC(CO)O2)c(=O)[nH]c1=O` (centres undefined): the Potency result in assay [2] was “inactive”. Still for that read-out and setting: then `C[C@@H]1CCC2C(C)(C)[C@H](O)CC[C@]2(C)[C@@]12Cc1c(O)cc3c(c1O2)CNC3=O` (some centres undefined), with “inactive”; and `C=C1CCC2C(C)(C)C(O)CCC2(C)C1CCC(C)CCOC(C)=O` (centres undefined), with “inactive”. Take `C[C@@H]1O[C@@H](O[C@H]2[C@H](O[C@H]3[C@H](O[C@H]4CC[C@@]5(C)C(CC[C@]6(C)C5CC=C5[C@@H]7CC(C)(C)CC[C@]7(C(=O)O[C@@H]7O[C@H](CO)[C@@H](O[C@@H]8O[C@@H](C)[C@H](O)[C@@H](O)[C@H]8O)[C@H](O)[C@H]7O)CC[C@]56C)C4(C)C)OC[C@H](O)[C@@H]3O)O[C@H](CO)[C@@H](O)[C@@H]2O)[C@H](O)[C@H](O)[C@H]1O` (some centres undefined): the activity change, negative = viability loss in assay [2] was -8.33% [at 9.23 µM] (inactive).
